Screening data: PubChem, several laboratories
The list is not random: actives were taken first. Their share in the collection is about 2.5%.
EWS-Fli block – blocks EWS/Fli oncoprotein-driven transcription. A673 NR0B1-luciferase reporter, viability-normalised. inhibition, % at 12.6 µM. 350,000 tested, 0.67% active. AID 651661;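 active = mean inhibition of at least 50% after viability correction, with every replicate also passing that limit; inconclusive = mean reaches 50% but only one of two replicates passes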;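 note: firefly luciferase signal divided by Alamar Blue viability fluorescence both relative to DMSO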
Env fusion inh – inhibitors of HIV Env-mediated cell fusion; 360,000 tested, 1.1% active; inhibition, % at 12.3 µM; AID 651610; HeLa-JRFL Env/CEM21 cell fusion, luciferase;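 active = mean replicate inhibition score of at least 50 and every replicate individually at or above 50; inconclusive = only one of the two criteria met; inactive = mean below 50 and not all replicates reaching 50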;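 note: 0% = plate neutral controls and 100% = maraviroc near 300 nM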
PAX8 reporter – inhibitors of PAX8 transcriptional activity in RMG-I cells. RMG-I TPO-luciferase reporter, SteadyGlo, 24 h. inhibition, % at 12.6 µM. 360,000 tested, 1.2% active. AID 652154;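 active = mean replicate inhibition at least 60% with every replicate also reaching 60%; inconclusive = only one of the two criteria is met; inactive = mean below 60% and not all replicates reaching 60%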;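 note: luciferase light reporting Pax8 driven TPO promoter activity; plate controls were median of neutral control wells for no effect and mitoxantrone controls for full effect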
FXN GAA850 act – activators of GAA850 frataxin (FXN) promoter. 360,000 tested, 0.56% active. activation, % at 6 µM. HEK293 lucGAA850 FXN promoter luciferase reporter, 24 h; percent of 10 µM SAHA response;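 active = activation above the average of all compounds screened plus 3 SD, cutoff fixed separately per campaign, cut at about 7.5% in these data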;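 note: 0% = DMSO wells and 100% = 10 µM SAHA wells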
CFTR F508del cor – CFTR F508del correction in bronchial cells; 350,000 tested, 0.36% active; CFBE cells, YFP halide quenching; stimulated with forskolin plus potentiator P3; % fluorescence drop versus neutral controls; activity (quench increase), % at 7.58 µM; AID 720511;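 active = mean added fluorescence quench of at least 8% versus neutral control, with both replicates also reaching 8%; inconclusive = only one of the mean or replicate conditions met; inactive = mean below 8% and not both replicates reaching 8%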;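 note: cells transiently co-express mutant CFTR-F508del with the halide-sensitive YFP; corrector assay measuring rescue of mutant channel to the surface after 24 h compound exposure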
The depositor's hits bear a star; ! = repeats disagree; [ ] = another dose, or the depositor's remark.

CON(C)c1nc(OCCNC(=O)OCc2ccc(Cl)cc2Cl)nc(N(C)C)n1 was read as Env fusion inh 139* and FXN GAA850 act 7.
For Cc1ccc(S(=O)(=O)N2CCN(C(=O)COC(=O)/C=C/c3ccc(Cl)cc3)CC2)c(C)c1 the results were EWS-Fli block 0, Env fusion inh -5, PAX8 reporter -1, FXN GAA850 act 4 and CFTR F508del cor 17*.
Screening C[C@H](O)C#Cc1ccc2c(c1)O[C@@H](CN(C)Cc1ccc(-c3ccccc3)cc1)[C@H](C)CN([C@H](C)CO)S2(=O)=O returned EWS-Fli block -6, PAX8 reporter 94* and CFTR F508del cor 2.
COc1ccc(CNCC(=O)Nc2ccccc2-n2cccc2)cc1 was read as EWS-Fli block 21, Env fusion inh -29, PAX8 reporter 29, FXN GAA850 act -2 and CFTR F508del cor 10*.
For OC(c1ccccc1)(c1ccccc1)C1CCN(CCCOc2ccc(-c3ccc(F)cc3F)cc2)CC1 the results were EWS-Fli block 31, Env fusion inh 63*, PAX8 reporter 59 and CFTR F508del cor 4.
For CO[C@@H]1CN(C)C(=O)c2cc(NC(=O)c3ccc(Oc4ccccc4)cc3)ccc2OC[C@H](C)NC[C@H]1C the results were EWS-Fli block 69*, Env fusion inh -1[16.7 µM], PAX8 reporter 8 and CFTR F508del cor -5.
Screening O=C(c1cnn2c(C(F)F)cc(-c3ccccc3)nc12)N1CCN(Cc2ccc3c(c2)OCO3)CC1 returned Env fusion inh 58*, PAX8 reporter 20, FXN GAA850 act 1 and CFTR F508del cor 2.
For COc1cc(/C=C/C(=O)O)cc(S(=O)(=O)Nc2ccc3cn[nH]c3c2)c1OC the results were EWS-Fli block 9, Env fusion inh -6, PAX8 reporter 9, FXN GAA850 act 0 and CFTR F508del cor 8.8*.
C[C@@H]1CN([C@H](C)CO)C(=O)c2cc(NC(=O)Cc3ccccc3)ccc2O[C@H]1CN(C)S(C)(=O)=O was read as EWS-Fli block 3, Env fusion inh -1[16.7 µM], PAX8 reporter -16 and CFTR F508del cor 0.
Screening Nc1nc(Nc2cccc(Cl)c2)nc(NCc2ccco2)c1[N+](=O)[O-] returned EWS-Fli block -61, Env fusion inh 76*, PAX8 reporter -29, FXN GAA850 act 7 and CFTR F508del cor 0.
COc1ccc(/C=C2\SC(=S)N(CCCC(=O)N3CCN(C)CC3)C2=O)cc1 was read as EWS-Fli block 4, Env fusion inh 13, PAX8 reporter 30, FXN GAA850 act -4 and CFTR F508del cor -1.
CNC[C@@H]1Oc2ccc(NS(=O)(=O)c3ccccc3)cc2CC(=O)N([C@@H](C)CO)C[C@H]1C was read as Env fusion inh 4[16.7 µM], PAX8 reporter -10 and CFTR F508del cor -2.
`COC(=O)[C@]12C[C@H](CC(=O)NCCc3ccccc3OC)C(=O)N(Cc3ccc4c(c3)OCO4)C1=C[C@H](C(C)(C)C)O[C@@H]2C` gave EWS-Fli block 13, Env fusion inh -5, PAX8 reporter 20 and CFTR F508del cor 5.
For CN(C)C(=O)c1cccc(-c2ccc([C@H]3[C@H](CO)N4CCCCN(CC5CCOCC5)C[C@@H]34)cc2)c1 the results were EWS-Fli block -5, PAX8 reporter 4 and CFTR F508del cor 3.
For CCC(=O)N(C)C[C@@H]1Oc2cc(-c3cncnc3)ccc2S(=O)(=O)N([C@H](C)CO)C[C@H]1C the results were EWS-Fli block -18, Env fusion inh -4[16.7 µM] and CFTR F508del cor 1.
For COc1ccc2c3c(n(C)c2c1)[C@@H](CO)N(Cc1ccc(Cl)cc1)CC31CCN(C(=O)NC(C)C)CC1 the results were EWS-Fli block 9, PAX8 reporter -5 and CFTR F508del cor 4.
`COc1ccc(-n2c(C)c([N+](=O)[O-])c3ccc(O)c(CN4CCCCC4)c32)cc1` gave Env fusion inh inconclusive, PAX8 reporter -5 and FXN GAA850 act -7.
`C[C@H]1CCCCO[C@H](CN(C)C(=O)NC2CCCCC2)[C@@H](C)CN([C@@H](C)CO)C(=O)c2cc(NS(=O)(=O)c3ccc(Cl)cc3)ccc2O1` gave EWS-Fli block 11, Env fusion inh 1[16.7 µM], PAX8 reporter 71* and CFTR F508del cor 2.
Screening N#C/C(=C/c1ccc(-c2ccccc2)o1)c1nc(-c2cccs2)cs1 returned EWS-Fli block 83*, Env fusion inh 3, PAX8 reporter 17 and FXN GAA850 act 6.
`C[C@@H]1CN([C@@H](C)CO)C(=O)Cc2cc(NC(=O)Nc3ccc(C(F)(F)F)cc3)ccc2O[C@H]1CN(C)S(=O)(=O)c1ccccc1` gave EWS-Fli block 2, PAX8 reporter 11 and CFTR F508del cor 3.
`COc1cc(OC)c2c(-c3cccc(-c4ccc(CO)cc4)c3)cc(=O)oc2c1` gave FXN GAA850 act -3.
Screening CCC(=O)N[C@H]1C=C[C@H](CC(=O)NCc2ccc(OC)cc2)O[C@@H]1CO returned EWS-Fli block 2, Env fusion inh -2[16.7 µM], PAX8 reporter 0 and CFTR F508del cor -2.
For CN1C(=O)c2cc(NC(=O)c3ccc(C(F)(F)F)cc3)ccc2OC[C@@H]2O[C@@H](CC(=O)NC3Cc4ccccc4C3)CC[C@@H]21 the results were EWS-Fli block 18, Env fusion inh 37[16.7 µM], PAX8 reporter 51 and CFTR F508del cor 4.
`O=C(Nc1ccc(C(F)(F)F)cc1)N1C[C@@H]2N[C@H](C1)C2c1ccc(/C=C/c2ccccc2)cc1` (some centres undefined) gave EWS-Fli block 6, PAX8 reporter 90*! and CFTR F508del cor -3.
C[C@H](CO)N1C[C@H](C)[C@H](CN(C)Cc2ccc3c(c2)OCO3)Oc2ccc(N(C)C)cc2C1=O was read as EWS-Fli block 3, Env fusion inh -38[16.7 µM], PAX8 reporter -5 and CFTR F508del cor 4.
For Cc1noc(C)c1S(=O)(=O)Nc1ccc2c(c1)CC(=O)N([C@H](C)CO)C[C@H](C)[C@H](CN(C)S(=O)(=O)c1ccccc1)O2 the results were EWS-Fli block -6, Env fusion inh 47[16.7 µM], PAX8 reporter -2 and CFTR F508del cor 1.
For Cc1ccccc1Cn1c(=O)n(-c2ccccc2)c(=O)c2ccc(C(=O)NCc3ccco3)cc21 the results were EWS-Fli block -4, Env fusion inh 19, PAX8 reporter -15, FXN GAA850 act 0 and CFTR F508del cor 1.
Screening C[C@@H]1CCCCO[C@@H](CN(C)Cc2ccc(C(F)(F)F)cc2)[C@@H](C)CN([C@H](C)CO)C(=O)c2cc(NC(=O)Nc3ccc4c(c3)OCO4)ccc2O1 returned EWS-Fli block -8, Env fusion inh -15[16.7 µM], PAX8 reporter -6 and CFTR F508del cor 2.
For Cc1ccc(CN(C)C[C@@H]2OCc3cn(nn3)CCCC(=O)N([C@@H](C)CO)C[C@H]2C)cc1 the results were EWS-Fli block -3, Env fusion inh -2[16.7 µM] and CFTR F508del cor 1.
Screening NCC[C@H]1CC[C@H](NC(=O)Nc2ccc(F)cc2)[C@H](CO)O1 returned EWS-Fli block 0, Env fusion inh 0[16.7 µM], PAX8 reporter 1 and CFTR F508del cor 1.
For O=C1OCC2=C1C(c1ccc(F)cc1)c1cc3c(cc1N2)OCCO3 (centres undefined) the results were EWS-Fli block 46, Env fusion inh -67, PAX8 reporter 85*, FXN GAA850 act 2 and CFTR F508del cor 2.
Screening Cc1cccc(N2CCN(Cc3cn(C)nc3-c3ccccc3F)CC2)n1 returned EWS-Fli block 59*, Env fusion inh 2, PAX8 reporter 12, FXN GAA850 act -4 and CFTR F508del cor 9.1*.
Cc1c(CCOC(=O)CC23CC4CC(CC(C4)C2)C3)sc[n+]1CC(=O)c1ccc(Br)cc1 was read as Env fusion inh 61* and FXN GAA850 act 4.
